# TIM10 inh = TIM10 yeast growth inhibition; 330,000 tested, 1.4% active; S. cerevisiae TIM10 strain growth, BacTiter-Glo luminescence, 24 h; inhibition, % at 10 µM;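 active = inhibition of 40% or more at the single tested concentration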;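 also: wild-type TIM10 isogenic control strain grown at permissive 25 °C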
# EBI2 block = antagonists of human EBI2 receptor. P32249. EBI2 beta-arrestin recruitment, luminescence, 7a,25-OHC stimulated. inhibition, % at 5 µM. 360,000 tested, 0.81% active. AID 651636; in the data active = inhibition above about 38%;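 also: enzyme fragment complementation signal reports receptor beta-arrestin coupling in cells; 0% = agonist plus DMSO wells and 100% = wells without agonist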
# Target sequence (P32249 whole entry, looked up, the tested form may be a part): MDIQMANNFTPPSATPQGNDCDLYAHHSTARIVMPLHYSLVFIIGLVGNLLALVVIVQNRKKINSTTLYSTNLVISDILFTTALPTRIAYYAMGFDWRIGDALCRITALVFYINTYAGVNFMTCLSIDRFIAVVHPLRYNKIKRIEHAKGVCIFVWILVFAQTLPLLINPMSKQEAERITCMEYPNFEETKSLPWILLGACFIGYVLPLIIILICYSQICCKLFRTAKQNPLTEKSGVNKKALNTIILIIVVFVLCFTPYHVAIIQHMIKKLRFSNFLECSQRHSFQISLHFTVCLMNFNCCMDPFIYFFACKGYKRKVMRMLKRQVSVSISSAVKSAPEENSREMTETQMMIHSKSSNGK
# tim23-1 inh = inhibits growth of tim23-1 mutant yeast | inhibition, % at 20 µM | S. cerevisiae tim23-1 growth, BacTiter-Glo luminescence, 24 h | 330,000 tested, 1.3% active | AID 463212;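 active = growth inhibition of the mutant yeast at or above 50%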;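 also: temperature-sensitive mutant grown at 25 °C; plate controls were DMSO-treated mutant yeast for no effect and medium wells lacking yeast for full effect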
# SKKanGAS inh = inhibitors of SKKanGAS S. pyogenes growth in kanamycin (SK-promoter or general growth effect); 300,000 tested, 1.3% active; inhibition, % at 7.5 µM; BacTiter-Glo, 6 h; AID 1662;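 active = mean replicate score, as percent of positive control median, at least 50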;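 also: strain carries kanamycin resistance gene driven by streptokinase promoter and grows in 40 µg/ml kanamycin; loss of luminescence reflects streptokinase promoter inhibition or plain growth inhibition; 0% = median of DMSO wells and 100% = positive control at its reference dose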
# PfHsp90 set2 = inhibits growth of yeast expressing Plasmodium falciparum Hsp90; S. cerevisiae expressing PfHsp90, BacTiter-Glo ATP, 48 h; yeast lacking PDR1 and PDR3 efflux regulators; 310,000 tested, 0.32% active; inhibition, % at 9.4 µM; AID 504621;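 active = every replicate shows inhibition above about 80%, whatever the replicate mean, limit read from the data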;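 also: 0% = DMSO neutral controls and 100% = 20 µM radicicol positive controls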
# tim10-1 inh = inhibits growth of tim10-1 mutant yeast. S. cerevisiae tim10-1 ts strain growth, BacTiter-Glo, 24 h. inhibition, % at 20 µM. 330,000 tested, 2.2% active. AID 463190;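 active = inhibition of at least 40%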;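 also: mutant grown at 25 °C; 0% = DMSO wells with yeast and 100% = wells holding no yeast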
# EBI2 antag conf = confirmation of human EBI2 receptor antagonists. shares compounds with EBI2 block. EBI2 beta-arrestin luminescence, 7a,25-OHC antagonism. inhibition, % at 5 µM. 2,400 tested, 29% active. AID 651997;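 active = inhibition of at least 50%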
# EBI2 agonist = EBI2 agonism counter-screen; 2,400 tested, under 10 active; EBI2-expressing cells, agonist mode, luminescence, 60 min; 0% vehicle, 100% 7α,25-dihydroxycholesterol control; shares compounds with EBI2 block; activation, % at 5 µM;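 active = activation of at least 50%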
# bGal counter = beta-galactosidase inhibition counter-screen | shares compounds with EBI2 block | 2,400 tested, 1% active | AID 652176 | purified beta-galactosidase, luminescent Galacton Star, 15 min | inhibition, % at 5 µM;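 active = replicate-average signal at least 3 plate SD below neutral wells, shown as high inhibition, flagging enzyme-inhibiting false positives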;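 also: 0% = DMSO wells with enzyme and 100% = wells lacking enzyme; higher means stronger loss of beta-gal luminescence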
# Numbers without * were called inactive; nt = no result given; ! = not confirmed by another sample. Rows were chosen to be rich in hits. Some 4.7% of all compounds tested hit in one or more screens of this group.
SMILES,TIM10 inh,EBI2 block,tim23-1 inh,SKKanGAS inh,PfHsp90 set2,tim10-1 inh,EBI2 antag conf,EBI2 agonist,bGal counter
CCCOc1ccc(Oc2nc(-c3ccncc3)nc3ccccc23)cc1,9,50*,8,5,-2,12,-1,-1,-13
CCCCNc1c(-c2ccc(OC)c(SC(C)CC)c2)nc2cnccn12 (stereo not drawn),nt,7,nt,nt,-3,nt,nt,nt,nt
O=C(NC(=S)NC1CCCCCCCCCCC1)c1cccnc1,-37,1,12,2,nt,7,nt,nt,nt
Nc1nc(CN2CCN(Cc3ccccc3)CC2)nc(N2CCCc3ccccc32)n1,12,-14,-13,6,nt,21,nt,nt,nt
Nc1nc(Cl)cc(N2CCC(c3cc(-c4ccc(Cl)cc4Cl)n[nH]3)CC2)n1,30,45*,-7,45,-43,26,14,-1,-15
Clc1ccc(Nc2ccc(NCc3ccccc3)nn2)cc1,16,63*,36,-5,-5,21,45,-1,-8
CC(/C=N/NC(=O)c1cc(-c2cccs2)[nH]n1)=C\c1ccccc1,-2,-19,9,-25,0,10,nt,nt,nt
O=Cc1c(NCCc2ccc(F)cc2)c2ccccc2[nH]c1=O,-3,45*,19,0,0,-3,4,-1,-9
Cc1c(C(=O)N2CCN(C(=O)c3ccco3)CC2)sc2nc(-c3ccc(F)cc3)cn12,5,-2,13,4,11,16,nt,nt,nt
Cc1cc(C)cc(-n2ncc3c2CCCC3NC(=O)c2cc(C)oc2C)c1 (stereo not drawn),25,-1,23,7,-11,18,nt,nt,nt
Cn1cccc1CC(=O)N/N=C\c1ccccc1,4,44*,-8,-4,0,-13,11,-1,-6
CCOc1cccc(C(=O)NC(=S)Nc2cccc(C)c2)c1,5,5,34,-4,-10,26,nt,nt,nt
O=C(/C=C/c1ccc(Cl)cc1)NC1CC2CCC1C2 (stereo not drawn),11,63*,31,-8,-25,21,24,-1,-9
O=C(Nc1cccc(Cl)c1)OCCOCCOC(=O)Nc1cccc(Cl)c1,nt,8,nt,nt,-10,nt,nt,nt,nt
CCOc1ccccc1N1CCN(Cc2cccc(OC)c2O)CC1,-1,4,27,2,-10,16,nt,nt,nt
CCc1ccc(CNC(=O)Cn2nc(-c3ccccc3)ccc2=O)cc1,21,-8,-2,-3,-11,30,nt,nt,nt
COC(=O)c1ccc(OC)c(CSc2nnc(COc3ccc(OC)cc3)o2)c1,-15,49*,5,-10,3,33,45,0,-1
CCOC(=O)c1ccc(N=c2sc(C(=O)OC)cc(=O)n2CCCN2CCOCC2)cc1,11,68*,17,7,-6,28,67*!,0,-12
N#Cc1cnc(NN)nc1,-12,-24,0,1,0,6,nt,nt,nt
COc1ccc(-c2nc(C)ncc2-c2csc(C)n2)c(O)c1,4,-1,11,-8,13,15,nt,nt,nt
CCN1CCN(c2ccc(S(=O)(=O)N3CCCCC3)cc2NC(=O)c2cc3ccccc3o2)CC1,13,7,5,7,nt,16,nt,nt,nt
COc1ccc2cc(-c3[nH]ncc3CN3CCCC3c3nonc3C)ccc2c1 (stereo not drawn),23,46*,33,-8,-18,20,28,0,6
COc1ccc(CC(=O)N2CCC(c3ccccc3)C2)cc1 (stereo not drawn),0,48*,34,8,0,36,43,0,6
C=CC#CC1(O)CC(C)N(C)CC1C (stereo not drawn),-4,3,23,-4,-7,5,nt,nt,nt
O=C(/C=C/c1ccc(Br)cc1)NC(=S)N1CCOCC1,15,64*,26,-24,-23,32,48,0,0
SMILES,TIM10 inh,EBI2 block,tim23-1 inh,SKKanGAS inh,PfHsp90 set2,tim10-1 inh,EBI2 antag conf,EBI2 agonist,bGal counter
NC(=O)N/N=C/c1coc2ccc3ccccc3c2c1=O,4,-10,-3,-15,-27,10,nt,nt,nt
O=C(/C=C/c1ccc(Cl)cc1)N1CCOCC1,2,50*,21,-15,33,18,30,-1,-10
Cn1c([N+](=O)[O-])cnc1N1CCN(c2nncs2)C1=O,1,3,6,0,-10,6,nt,nt,nt
CCN(CC(=O)NCc1ccc(Cl)cc1)C(=O)/C=C/c1ccccc1,11,76*,16,3,-27,-6,34,1,0
O=C(/C=C/c1cccs1)N1CCC2(CC1)Oc1ccc(Cl)cc1C(=O)C21CC(c2ccccc2)=NO1 (stereo not drawn),4,61*,14,38,nt,14,40,-1,6
COc1cc(OC)c(C=NNC(=S)NC23CC4CC(CC(C4)C2)C3)c(OC)c1,nt,54*,nt,nt,-11,nt,12,0,-5
O=C(COc1ccc(Br)cc1F)N1CCN(c2ncccn2)CC1,16,46*,19,4,19,18,27,0,6
Cc1ccc(SCC(=O)NN2C(=O)c3ccccc3C2=O)cc1,22,-21,19,4,-6,17,nt,nt,nt
O=C(c1cc2cc(Cl)ccc2[nH]1)N1CCN(c2ccc(F)cc2)CC1,18,84*,15,8,19,14,75*,-1,-12
CCCOc1ccc(NCC(=O)Nc2ccc(C)cc2C)cc1,-2,3,13,-3,-17,36,nt,nt,nt
CCc1ccc(C(=O)NNc2ccc(C)c(Cl)c2)cc1,-13,46*,28,2,10,-11,23,-3,-8
O=C(CN1CCN(Cc2ccccc2)CC1)N/N=C/c1ccc(Br)s1,-14,44*,3,3,-9,-2,33,2,2
CC(=O)C1=C(O)C(=O)N(c2ccc(C(=O)O)cc2)C1c1ccc([N+](=O)[O-])cc1 (stereo not drawn),2,-3,1,1,-7,-4,nt,nt,nt
Cc1ccc(CNC(=O)N2CCN(S(=O)(=O)c3ccccc3)CC2)cc1,-11,56*,20,0,2,12,49,3,-3
COc1cc2ccccc2cc1C(=O)N(CCN(C)C)c1nc2c(F)cc(F)cc2s1,31,-12,32,-4,14,33,nt,nt,nt

# From PubChem BioAssay
